About 17,000 (4.7%) of roughly 360,000 compounds were called active. About 5% were inconclusive and are not listed. Rule as the data show it: active = activity change below about -50%; inconclusive = mostly about -30% to -49%; inactive = weaker than that. Shown is part of a subset that was picked to be rich in actives.
Test: qHTS for Inhibitors of Inflammasome Signaling: IL-1-beta AlphaLISA Primary Screen
Conditions: THP-1 LPS/ATP IL-1B secretion, 16 h; at 57.5 µM, hits give low values
Method in brief: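 THP-1 cells pretreated 1 hr with compounds (up to 57.5 uM final), then stimulated with LPS (250 ng/mL final) plus ATP (1.25 mM final); secreted IL-1B measured by AlphaLISA after 16 hr, decreased signal indicating inhibition.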
% is scaled to controls: 0 for no effect and ±100 for the full control effect.

Structure (SMILES)	activity change
CC12c3ccccc3C(c3ccccc31)C1C(=O)N(Cc3cccnc3)C(=O)C12 (stereo not drawn)	-50.6% (active)
Cc1ccc(CCN2CC(C(=O)O)CC2=O)cc1 (stereo not drawn)	-6.28% (inactive)
Cc1ccc(S(=O)(=O)N[C@H]2CCC[C@@H]2O)cc1	6.2% (inactive)
O=C(CSCc1ccccc1)Nc1ccccc1	0.36% (inactive)
CC(=O)OC1CCC2(C)C(=CCC3C4CC(=O)N(O)C(=O)C4(C)CCC32)C1 (stereo not drawn)	-9.48% (inactive)
CCOC(=O)Nc1ccc2c(c1)N(C(=O)CCCl)c1ccccc1[S@]2=O	-96.5% (active)
COC(C[C@@H]1O[C@@H]1C(=O)[C@H](C)OCc1ccccc1)OC	8.19% (inactive)
CCN(CC)CCCNC(=O)CCn1nc(-c2ccc(Cl)cc2)ccc1=O	0.889% (inactive)
CNC[C@H]1OCc2cnnn2CCCC(=O)N([C@H](C)CO)C[C@@H]1C	-6.3% (inactive)
CCOC(=O)C1=CCC2C(=O)N(Cc3ccccc3)C(=O)C12 (stereo not drawn)	3.12% (inactive)
CC(C)c1cc(C(=O)O)n[nH]1	-10.8% (inactive)
Nc1cccc(-c2cncc(N3CCN(Cc4ccccn4)CC3)n2)c1	-1.3% (inactive)
Cc1ccccc1-c1nc(CS(=O)(=O)CC(=O)NC(C)c2ccccc2)c(C)o1 (stereo not drawn)	-61.7% (active)
Cc1cc(C)nc(NNC2=CC(=O)CC(C)(C)C2)n1	31.9% (inactive)
Cn1c(=O)c([N+](=O)[O-])c(Oc2ccccc2)c2ccccc21	-86.4% (active)
CC(C)c1ccccc1OCC(O)CN(CC(O)COc1cccc2ccccc12)C(C)C (stereo not drawn)	-104% (active)
COc1ccc(C(=O)OCC(=O)NCCCc2ccccc2)cc1OC	19% (inactive)
COC(=O)C[C@@H]1C=C[C@@H](NC(=O)c2ccc3c(c2)OCO3)[C@@H](CO)O1	7.5% (inactive)
Cc1cc(=O)n2[nH]c(-c3cccc(Cl)c3)cc2n1	9.73% (inactive)
Cc1cc(C)cc(Oc2nc3c(C)cccn3c(=O)c2/C=C(\C#N)C(=O)NC2CCS(=O)(=O)C2)c1 (stereo not drawn)	-109% (active)
O=C(Nc1ccc(F)cc1)C(=O)c1cn(CC(=O)N2CCOCC2)c2ccccc12	8.7% (inactive)
Cc1ccccc1-c1ccc2c(c1)O[C@@H](CN(C)Cc1ccc(C(=O)O)cc1)[C@@H](C)CN([C@H](C)CO)S2(=O)=O	20.6% (inactive)
COc1ccc(NC(=O)C2(C)Cc3c(-c4ccc(C(N)=O)cc4)ccnc3O2)cc1 (stereo not drawn)	0% (inactive)
CCOc1ccc(C(C)=O)cc1COC(=O)CN1C(=O)NC2(CCCC2)C1=O	-1.02% (inactive)
CSCC[C@H](NC(=O)NCCc1ccc(F)cc1)C(=O)O	3.5% (inactive)
OC[C@@H]1CN(Cc2ccc(-c3ccccc3)cc2)C[C@H](n2cnc3c(NC4CCCC4)ncnc32)O1	-3.87% (inactive)
NC(=O)COC(=O)/C=C/c1ccc2ccccc2n1	-101% (active)

Structure (SMILES)	activity change
Cc1ccc(Cc2c(-c3ccccc3)nc3ccc(Cl)cn23)cc1	1.06% (inactive)
CSc1ccc(CCNC(=O)CS(=O)(=O)Cc2nc(-c3ccccc3F)oc2C)cc1	9.85% (inactive)
CC(=O)OCCN(CCCn1c(-c2ccncc2)nc2ccccc21)c1nc(-c2ccc(C)cc2)cs1	14.2% (inactive)
O=C(O)C1CCCN1c1nc(Cl)ccc1[N+](=O)[O-] (stereo not drawn)	-1.43% (inactive)
Cn1c(SCC(=O)Nc2ccc(Br)cc2F)nnc1-c1ccco1	-12.1% (inactive)
COc1ccc(NC(=O)C(C)N2c3cccc4cccc(c34)S2(=O)=O)c(OC)c1 (stereo not drawn)	27.8% (inactive)
Cc1ccccc1OS(=O)(=O)c1cccc([N+](=O)[O-])c1	27.3% (inactive)
CCC1C/C(=C/c2cccs2)C(=O)/C(=C/c2cccs2)C1 (stereo not drawn)	-5.91% (inactive)
COc1ccc(CNC2CCCCC2)cc1	-4.21% (inactive)
COc1ccc(OCC(O)CNC(=O)Nc2ccc(Cl)cc2)cc1 (stereo not drawn)	5.19% (inactive)
COc1nc(N=C(N)N)nc2c(C)cccc12	-63.3% (active)
CCCS(=O)(=O)C(=C1Nc2ccccc2N1)S(=O)(=O)CCC	3.44% (inactive)
CCC(=O)Nc1ccc(C(=O)CSc2nnc(CNc3ccc(Cl)cc3)o2)cc1OC	-55.7% (active)
CCc1nc2c(OCc3ccc(C(=O)OC)cc3)cccn2c1N(C)C(=O)C(C)C	-12% (inactive)
O=C(OCC(=O)c1c[nH]c2ccccc12)c1cccc(O)c1	-4.98% (inactive)
Cc1cc(C)n2c(NCc3ccccc3)c(CC(C)C)nc2n1	19.1% (inactive)
CCn1ccnc1CNC(=O)CC1C(=O)NCCN1Cc1ccc(F)cc1Cl (stereo not drawn)	-0.584% (inactive)
CCc1nc2c(OCC(=O)C(C)(C)C)cccn2c1N(C)C(=O)c1ccccc1F	32.1% (inactive)
COc1ccc(NC(=O)CSc2nnc(-c3ccccc3F)n2C2CC2)cc1S(N)(=O)=O	15.5% (inactive)
COc1ccc(CCNC(=O)COC(=O)Cc2cc(OC)c(OC)c(OC)c2)cc1	28% (inactive)
Cc1ccc(-c2csc(NC(=O)C3=COCCO3)n2)cc1C	-88.1% (active)
CCN(CC)CCNC(=O)C1c2ccccc2C(=O)N(C)C1c1cn(C)c2ccccc12 (stereo not drawn)	6.05% (inactive)
C[C@H]1CN([C@@H](C)CO)C(=O)c2cc(-c3cccc(F)c3)cnc2O[C@@H]1CN(C)S(C)(=O)=O	7.01% (inactive)
CN1CCn2cnc(C(=O)NCC(=O)OC(C)(C)C)c2C1=O	3.21% (inactive)
COc1cccc(NC(=O)COC(=O)CCOc2ccccc2OC)c1	-1.64% (inactive)
CC(C)c1cc(Cn2c3ccccc3c(=O)n2C(C)Cn2cc(C3CC3)nn2)on1 (stereo not drawn)	-6.05% (inactive)

From PubChem BioAssay AID743279 (National Center for Advancing Translational Sciences (NCATS), 2014)
